Assay [1] addresses Cellular tumor antigen p53 (Homo sapiens) (UniProt P04637). The experiment in a line: Primary qHTS for small molecule compounds that upregulate eGFP-tagged delta133p53alpha (in N-terminal) cells. (AID 2060322).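 For activation: series mostly up to about 56 µM; 0% = DMSO vehicle and 100% = reference activator.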 Note: nearly all actives have a fitted effect of over 75% in size. Conditions: NCI-H358 eGFP-delta133p53alpha fluorescence, 24 h; activation: stronger effect = higher value. An outline of the steps: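 NCI-H358 cells pre-induced 24 h with 10 ng/ml doxycycline to express N-terminal eGFP-delta133p53alpha, then dosed 24 h at 37C without doxycycline; fixed, Hoechst-stained, GFP intensity by laser scanning cytometry, normalized to DMSO (0%) and 57.5 uM 5-azacytidine (100%).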
(In general: Quantitative high-throughput screening tests each substance at several concentrations.)

A short description of assay [2]: BET inhibitor-based combinations targeting novel dependencies in MECOM-rearranged (r) AML: SET-2 cell line (AID 2202231).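 For viability: plate controls were DMSO treated cells for no effect and wells without cells for full effect.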 Note: nearly all actives have a fitted effect of over 35% in size. Conditions: SET-2 AML cells viability, CellTiter-Glo luminescence, 48 h; viability: stronger effect = lower value, concentration not given here. An outline of the steps:
(§1)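 Cells were plated at 500 per well and exposed to an 11-point dose series of each drug for 48 hr. Viability was measured by CellTiter-Glo luminescence, normalized to DMSO and empty-well controls, and summarized as AUC and per-cell-line Z-AUC.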
(In general: ATP-based viability assays read luminescence as a measure of living cells.)

Assay [3] can be described thus: BET inhibitor-based combinations targeting novel dependencies in MECOM-rearranged (r) AML: OCI-AML3 cell line (AID 2202232). Note: nearly all actives have a fitted effect of over 35% in size. The note with it: Potency: OCI-AML3 viability. An outline of the steps:
as §1

The nature of assay [4]: BET inhibitor-based combinations targeting novel dependencies in MECOM-rearranged (r) AML: MV-4-11 cell line (AID 2202233). Note: nearly all actives have a fitted effect of over 45% in size. The gist of the method: (§2)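 Activity is given as area under the curve and as Z-AUC, mean-centred within each cell line. It comes from 11-point dose curves normalized to DMSO and empty wells. CellTiter-Glo luminescence was read after 48 hr drug exposure of 500 cells/well.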

Assay [5] in a line: BET inhibitor-based combinations targeting novel dependencies in MECOM-rearranged (r) AML: HNT-34 cell line (AID 2202234). Note: nearly all actives have a fitted effect of over 35% in size. An outline of the steps:
as §2

Assay [6] is described as follows: BET inhibitor-based combinations targeting novel dependencies in MECOM-rearranged (r) AML: UCSD-AML1 cell line (AID 2202235). Note: nearly all actives have a fitted effect of over 40% in size. The gist of the method: as §2
Assay [7] is described as follows: BET inhibitor-based combinations targeting novel dependencies in MECOM-rearranged (r) AML: AML-191 cell line (AID 2202236; note: nearly all actives have a fitted effect of over 35% in size). The gist of the method:
as §1

Assay [8] can be described thus: BET inhibitor-based combinations targeting novel dependencies in MECOM-rearranged (r) AML: AML-194 cell line (AID 2202237; note: nearly all actives have a fitted effect of over 40% in size). An outline of the steps:
as §1

Values joined by “and” are separate entries in the source; they are usually repeats but may differ in a detail not shown here. Equal values may be shown once. Inconclusive results are not listed. Unmarked numbers belong to inactive results. Active and inactive are the calls of the source. Calls come from the whole dose curve; as a rule, active = well fitted curve in the direction sought with a large enough effect; inconclusive = small, poorly fitted or top-dose-only effect, or another doubt; inactive = no such curve, though single readings can be large; an effect the other way counts as inactive or inconclusive. Positions of bridges follow the written chain, without caps; N, C: chain ends. Non-standard residues stand in square brackets, D forms with d. Residues, ends and D or L forms follow the SMILES beside them. ξ: configuration not given here. *: point of attachment. Octanoyl(6-Me) = CCC(C)CCCCC(=O)*; ξThr(3R) = C[C@@H](O)C(N)C(=O)O; dDab = NCC[C@@H](N)C(=O)O; Dab = NCC[C@H](N)C(=O)O; Nva = CCC[C@H](N)C(=O)O; Cbz = O=C(OCc1ccccc1)*

Broadly, the viability is a read-out of living cells in per cent, often relative to untreated cells.
Potency is the fitted concentration of half-maximal effect.

Sequence of Cellular tumor antigen p53 (Homo sapiens) (P04637 whole entry, looked up): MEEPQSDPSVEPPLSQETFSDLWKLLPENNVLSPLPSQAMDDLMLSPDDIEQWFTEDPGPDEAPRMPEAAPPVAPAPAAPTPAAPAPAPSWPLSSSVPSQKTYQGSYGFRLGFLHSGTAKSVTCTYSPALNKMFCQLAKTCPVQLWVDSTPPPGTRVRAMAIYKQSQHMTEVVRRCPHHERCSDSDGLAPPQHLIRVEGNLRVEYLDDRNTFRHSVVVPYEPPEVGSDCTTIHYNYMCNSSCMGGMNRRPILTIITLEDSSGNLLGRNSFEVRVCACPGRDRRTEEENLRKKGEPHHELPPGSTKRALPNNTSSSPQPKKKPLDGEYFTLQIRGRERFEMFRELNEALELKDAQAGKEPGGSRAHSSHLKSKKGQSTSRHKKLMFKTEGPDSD

On to `C[N+]1(C)[C@@H]2CC(OC(=O)[C@H](CO)c3ccccc3)C[C@H]1[C@@H]1O[C@@H]12` (stereo partly specified), for which, in assay [1], the activation was -7.53%. Besides, the viability in assay [2] was 116%. The Potency result in assay [3], in assay [4], in assay [5], in assay [6], in assay [7] and in assay [8] was “inactive” in each case.

As for `OC[C@H]1O[C@@H](O[C@@H]2[C@@H](CO)O[C@](O)(CO)[C@H]2O)[C@H](O)[C@@H](O)[C@H]1O`, in assay [1], the activation was 10%. The viability in assay [2] was 108%. Also, the Potency entry in assay [3], in assay [4], in assay [5], in assay [6], in assay [7] and in assay [8] was “inactive” each time.

Take `CCC[C@@H](C=O)NC(=O)[C@H](CC(C)C)NC(=O)[C@H](CC(C)C)NC(=O)OCc1ccccc1` (Cbz-Leu-Leu-[Nva]-aldehyde): the Potency in assay [1] was 5.44 µM (active); in assay [2], 2.09 µM (active); in assay [3], 2.35 µM (active); in assay [4], 2.95 µM (active); in assay [5], 2.63 µM (active); in assay [6], 3.32 µM (active). The results for the Potency in assay [7] and in assay [8] were 2.95 µM (active) and 2.63 µM (active), respectively.

As for `COCCCN1CCC(NC(=O)c2cc(Cl)c(N)c3c2OCC3)CC1`, the activation in assay [1] was -6.16%. In addition, the viability in assay [2] is 118%. The Potency entry in assay [3], in assay [4], in assay [5], in assay [6], in assay [7] and in assay [8] was “inactive” each time.

In the case of `CC(C)(C#N)c1cc(Cn2cncn2)cc(C(C)(C)C#N)c1`, in assay [1], the activation is 2.42%. In assay [2], the viability was 107%. The Potency entry in assay [3], in assay [4], in assay [5], in assay [6], in assay [7] and in assay [8] was “inactive” throughout.

Regarding `CCc1cc(C(N)=S)ccn1`, in assay [1], the activation is -7.53% and 9.71%. Besides, in assay [2], the viability is 109%. Also, the Potency result in assay [3], in assay [4], in assay [5], in assay [6], in assay [7] and in assay [8] was “inactive” in each case.

As for `CCCc1nc(C(C)(C)O)c(C(=O)O)n1Cc1ccc(-c2ccccc2-c2nn[nH]n2)cc1`, the activation in assay [1] was -5.2%. Further, in assay [2], the viability is 116%. Besides, the Potency result in assay [3], in assay [4], in assay [5], in assay [6], in assay [7] and in assay [8] was “inactive” throughout.

For the molecule `O=C(O)C1=CC(O)C(O)[C@H](O)C1` (stereo partly specified), in assay [1], the activation was 16.4%. For the same molecule, the viability in assay [2] is 115%. Moreover, the Potency entry in assay [3], in assay [4], in assay [5], in assay [6], in assay [7] and in assay [8] was “inactive” each time.

With `CCC(C)CCCCC(=O)N[C@@H](CCN)C(=O)NC(C(=O)N[C@H](CCN)C(=O)N[C@@H]1CCNC(=O)C([C@@H](C)O)NC(=O)[C@@H](CCN)NC(=O)[C@@H](CCN)NC(=O)[C@@H](CC(C)C)NC(=O)[C@H](Cc2ccccc2)NC(=O)[C@H](CCN)NC1=O)[C@@H](C)O` (stereo partly drawn) ({Octanoyl(6-Me)}-[Dab][ξThr(3R)][dDab][dDab][Dab]F[dL][dDab][dDab][ξThr(3R)]; lactam 4-C), in assay [1], the activation is 11.9%. The viability in assay [2] is 126%. For the same molecule, the Potency entry in assay [3], in assay [4], in assay [5], in assay [6], in assay [7] and in assay [8] was “inactive” in each case.

Take `NC(=O)c1ncn([C@@H]2O[C@H](CO)[C@@H](O)[C@H]2O)c1N`: the activation in assay [1] was -7.53%. Also, the viability in assay [2] was 114%. The Potency result in assay [3], in assay [4], in assay [5], in assay [6], in assay [7] and in assay [8] was “inactive” each time.

Turning to `COC1CCC(C(=O)c2ccc3nc4c(cc3c2)CCCO4)CC1` (stereo unspecified), the activation in assay [1] is -1.02%. The viability in assay [2] was 105%. For the same molecule, the Potency entry in assay [3], in assay [4], in assay [5], in assay [6], in assay [7] and in assay [8] was “inactive” each time.

`N#Cc1ccnc(Nc2cc(C3CCN(C4COC4)CC3)cc(N3CCC(F)(F)C3)n2)c1`: the Potency in assay [1] is 27.2 µM (active); in assay [2], 3.72 µM (active); in assay [3] it was 8.33 µM (active); in assay [4], 0.235 µM (active); in assay [5], 0.833 µM (active); in assay [6] it was 2.95 µM (active). Moreover, the results for the Potency in assay [7] and in assay [8] were 2.95 µM (active) and 4.17 µM (active), respectively.

Turning to `O=C1CCCC(=O)C1C(=O)c1ccc(C(F)(F)F)cc1[N+](=O)[O-]`, the activation in assay [1] was 24.5%. Also, the viability in assay [2] was 111%. Also, the Potency result in assay [3], in assay [4], in assay [5], in assay [6], in assay [7] and in assay [8] was “inactive” throughout.

As for `CN1C(=O)c2sccc2N(C)c2nc(Nc3ccc(S(N)(=O)=O)cc3)ncc21`, the activation in assay [1] was -6.75%. The Potency was 6.61 µM (active) in assay [2]; 1.66 µM (active) in assay [3]; 1.05 µM (active) in assay [4]; 0.934 µM (active) in assay [5]; 2.35 µM (active) in assay [6]; 3.72 µM (active) in assay [7]. The Potency in assay [8] was 2.35 µM (active).

For the molecule `Cc1ncc([N+](=O)[O-])n1CC(C)O` (stereo unspecified), the activation in assay [1] was 12.6% and -16.1%. The viability in assay [2] was 124%. Also, the Potency result in assay [3], in assay [4], in assay [5], in assay [6], in assay [7] and in assay [8] was “inactive” throughout.

As for `C[C@H](NC(=O)c1sccc1OCc1ccc(Cl)cc1)c1ccccc1`, the activation in assay [1] is 16.4%. Further, the Potency in assay [2] was 16.6 µM (active); in assay [4], 13.2 µM (active). Further, the Potency entry in assay [3], in assay [5], in assay [6], in assay [7] and in assay [8] was “inactive” throughout.

As for `CCc1ccc(OCc2ccccc2C(=O)Nc2ccc3nc(C)cc(N)c3c2)cc1`, the activation in assay [1] is 45.3%. The Potency was 6.61 µM (active) in assay [2]; 8.33 µM (active) in assay [3]; 5.9 µM (active) in assay [4]; 4.17 µM (active) in assay [5]; 7.42 µM (active) in assay [6]; 7.42 µM (active) in assay [7]. For the same molecule, in assay [8], the Potency is 6.61 µM (active).

The values above are taken from PubChem BioAssay (NCATS).
